PubChem BioAssay
Active and inactive are the calls of the source.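 The calls were made as follows, unless noted: active = inhibition of the reporter signal at or above 50%; inactive = inhibition below 50%.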

Legend:
[1] = inhibitors of TNFa-induced NFkB p65 translocation, primary screen, imaging, HUVEC, MLSMR starter and 10KST1 sets (AID 438;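 active = inhibition above 20% together with a positive visual image hit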;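 also: compound added about 3h40 before a 20 min TNFalpha stimulation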;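 as to inhibition: signal is the nuclear over cytoplasmic p65 intensity ratio per well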); conditions: HUVEC TNFa-induced p65 nuclear translocation; cell count: measured here: nuclei count (cytotoxicity indicator), at 2.08 µM; inhibition: at 2 µM, stronger effect = higher value, 0% TNFa-plus-vehicle, 100% no-TNFa wells
[2] = reduction of polyQ htt aggregates in cells – imaging, exon1htt(103Q)mCFP cells, high-content imaging, primary screen (AID 483;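 active = visual image review flags a hit and inhibition of aggregation exceeds 20%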;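 also: compound exposure lasted 3 days before fixation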;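 as to nuclei count: percent of the per-plate median nuclei count of sample wells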); conditions: exon1htt(103Q)mCFP cell line, aggregate imaging, at 2 µM; inhibition of aggregation: stronger effect = higher value; nuclei count: measured here: cell count, toxicity
[3] = endothelial E-selectin expression blockers – imaging, HUVEC, immunofluorescence, MLSMR starter and 10KST1 sets, primary screen (AID 487;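 active = visually confirmed hit in the image check and inhibition above 20%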;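 as to inhibition: signal is fraction of cell area covered by stained E-selectin grains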;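 as to nuclei count: 100% = median nuclei count of all wells on the same plate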); conditions: HUVEC TNFalpha-induced E-selectin immunofluorescence imaging, at 2 µM; inhibition: stronger effect = higher value; nuclei count: measured here: cell number, toxicity
[4] = molecular target: Voltage-gated potassium channel subunit beta-2 (Rattus norvegicus) (UniProt P62483); assay: inhibitors of rat Kvbeta2 reductase activity – biochemical, NADPH fluorescence, primary screen (AID 622;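 active = fluorescence slope higher than the sample average by over 3 SD, cut at about -0.22 in these data, passing the limit was not always enough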;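 also: slope of raw intensity against log time taken from 70 to 1610 s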); conditions: recombinant KvBeta, 4-cyanobenzaldehyde reduction, at 10 µM, stronger effect = higher value
[5] = molecular target: Voltage-gated potassium channel subunit beta-2 (Rattus norvegicus) (UniProt P62483); assay: enhancers of rat Kvbeta2 NADPH turnover – biochemical, NADPH fluorescence, primary screen (AID 623;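 active = NADPH fluorescence slope more negative than the mean of all samples by about 3 SD, 99.7% confidence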;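 also: fluorescence intensity change per second fitted from 20 to 320 s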); conditions: Recombinant KvBeta, NADPH fluorescence decrease slope, 10 min; at 10 µM; stronger effect = lower value
[6] = molecular target: Alpha-2C adrenergic receptor (Homo sapiens) (UniProt P18825); assay: compounds altering alpha2C-coupled GIRK flux – cell-based, HEK293 alpha2C/GIRK1/2, thallium flux, primary screen (AID 624;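 active = fluorescence slope after compound addition differing from the mean of all screened samples at 99.7% confidence, in either direction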;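 also: slope of fluorescence ratio to pre-addition baseline per second over 15 to 24 s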); conditions: thallium flux BTC fluorescence, at 10 µM, actives lie on both sides
[7] = blockers of RIG-like receptor reporter activation – cell-based, Sendai virus stimulus, luciferase, 10K MLSCN set, TLR/RLR signaling modifier project, primary screen (AID 602276;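 active = inhibition at or above 50% at 10 µM; inactive = inhibition below 50%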;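 also: firefly luciferase from ISG56 promoter only with Renilla not read in this screen; 0% = Sendai virus plus DMSO and 100% = medium plus DMSO without virus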); conditions: HEK293 RL24 IRF3 luciferase reporter, at 10 µM, stronger effect = higher value
[8] = TLR3 IRF3 reporter activation blockers – cell-based, poly I:C stimulus, luciferase, 10K MLSCN set, primary screen (AID 602277); conditions: HEK293-TLR3 RL24 IRF3 luciferase reporter, at 10 µM, stronger effect = higher value

Sequence of Alpha-2C adrenergic receptor (Homo sapiens) (P18825 whole entry, looked up): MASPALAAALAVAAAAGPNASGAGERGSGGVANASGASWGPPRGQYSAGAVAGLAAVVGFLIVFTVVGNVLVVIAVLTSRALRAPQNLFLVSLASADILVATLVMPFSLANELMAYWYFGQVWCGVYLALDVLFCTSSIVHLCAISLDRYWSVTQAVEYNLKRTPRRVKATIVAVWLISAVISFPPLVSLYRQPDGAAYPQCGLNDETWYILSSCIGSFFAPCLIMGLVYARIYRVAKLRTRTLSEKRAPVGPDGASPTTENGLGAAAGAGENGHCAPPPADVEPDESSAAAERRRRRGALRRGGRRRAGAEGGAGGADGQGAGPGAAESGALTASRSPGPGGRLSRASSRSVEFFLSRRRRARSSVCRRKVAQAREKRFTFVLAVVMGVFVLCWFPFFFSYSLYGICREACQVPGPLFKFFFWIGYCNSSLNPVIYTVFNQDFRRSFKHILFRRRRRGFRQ
Sequence of Voltage-gated potassium channel subunit beta-2 (Rattus norvegicus) (P62483 whole entry, looked up): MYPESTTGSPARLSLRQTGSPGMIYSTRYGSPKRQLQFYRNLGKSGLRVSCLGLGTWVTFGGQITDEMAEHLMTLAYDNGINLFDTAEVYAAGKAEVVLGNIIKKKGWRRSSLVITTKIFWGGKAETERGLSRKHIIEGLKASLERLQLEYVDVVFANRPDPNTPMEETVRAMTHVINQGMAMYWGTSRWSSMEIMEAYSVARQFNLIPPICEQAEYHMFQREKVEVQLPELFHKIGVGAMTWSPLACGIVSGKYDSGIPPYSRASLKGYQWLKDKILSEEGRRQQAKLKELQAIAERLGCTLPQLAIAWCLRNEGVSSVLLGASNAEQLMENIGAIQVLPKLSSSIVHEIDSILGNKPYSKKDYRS

SMILES | cell count [1] | inhibition [1] | inhibition of aggregation [2] | nuclei count [2] | inhibition [3] | nuclei count [3] | fluorescence slope [4] | NADPH fluorescence slope [5] | slope [6] | inhibition [7] | inhibition [8]
COCCSc1nnc(NC(=O)CSCc2ccccc2)s1 | 524 | -14.6% (inactive) | 3.8% (inactive) | 112% | -31.2% (inactive) | 89.4% | -0.528 (inactive) | -3.2e-05 (inactive) | 0.00459 (inactive) | 19% (inactive) | 26.7% (inactive)
Cc1ccc(S(=O)(=O)CCC(=O)Nc2ccc3c(c2)OCO3)cc1 | 666 | -12.2% (inactive) | -1.1% (inactive) | 131% | -26.9% (inactive) | 115% | -0.587 (inactive) | -6.2e-05 (inactive) | 0.00603 (inactive) | -0.686% (inactive) | 12.3% (inactive)
CCOc1ccccc1N1CCN(C(=O)c2ccncc2)CC1 | 428 | -1.5% (inactive) | 12.2% (inactive) | 90.1% | 11.7% (inactive) | 105% | -0.421 (inactive) | -0.000112 (inactive) | 0.00573 (inactive) | -5.17% (inactive) | 15.5% (inactive)
CCOC(=O)C1=C(N)OC2=C(C(=O)CC(C)(C)C2)C1c1ccoc1 (stereo not drawn) | 774 | -12.9% (inactive) | -14.6% (inactive) | 78.3% | -15.3% (inactive) | 110% | -0.418 (inactive) | -4e-05 (inactive) | 0.00368 (inactive) | 3.82% (inactive) | 7.84% (inactive)
N#CCCN(Cc1cccnc1)C(=O)Nc1ccc(Cl)c(Cl)c1 | 398 | 3.1% (inactive) | -31.1% (inactive) | 109% | -20.5% (inactive) | 99.6% | -0.449 (inactive) | 5.4e-05 (inactive) | 0.0054 (inactive) | 15.4% (inactive) | 29.1% (inactive)
NC(=O)CSCc1ccc(Br)cc1 | 313 | 8.3% (inactive) | 12.7% (inactive) | 91.7% | -103% (inactive) | 105% | -0.579 (inactive) | -5e-05 (inactive) | 0.00494 (inactive) | 11.5% (inactive) | 13.5% (inactive)
CC(CC(=O)NCc1ccccc1)C1CCCO1 (stereo not drawn) | 439 | -2% (inactive) | 20.9% (inactive) | 92.2% | -112% (inactive) | 114% | -0.463 (inactive) | -3.8e-06 (inactive) | 0.0065 (inactive) | -2.84% (inactive) | -9.76% (inactive)
C=C(C)COc1ccc(-c2nc(N)ncc2-c2ccc(OC)cc2)c(O)c1 | 278 | -9.5% (inactive) | 24.6% (inactive) | 69.5% | -120% (inactive) | 111% | -0.433 (inactive) | -2.4e-05 (inactive) | 0.00614 (inactive) | 5.72% (inactive) | 27.1% (inactive)
O=S(CC(O)COCc1ccc(Cl)cc1)c1ccccn1 (stereo not drawn) | 420 | -7.1% (inactive) | -11.3% (inactive) | 107% | -37% (inactive) | 127% | -0.442 (inactive) | 6.3e-05 (inactive) | 0.00586 (inactive) | 18.9% (inactive) | 23.8% (inactive)
CCC12CN3CC(CC)(CN(C1)C3c1ccc(OC(C)C)cc1)C2=O (stereo not drawn) | 692 | 12.1% (inactive) | 10.5% (inactive) | 93.2% | -15.2% (inactive) | 94.3% | -0.528 (inactive) | -0.000143 (inactive) | 0.0058 (inactive) | 8.78% (inactive) | 15.9% (inactive)
Cc1ccc2c(c1)c1c3n2CC(=C2C(=O)OC(C)(C)OC2=O)NC3CCC1 (stereo not drawn) | 613 | -10.5% (inactive) | -5.4% (inactive) | 10.9% | -142% (inactive) | 139% | -0.589 (inactive) | -1.7e-05 (inactive) | 0.00226 (inactive) | 16.6% (inactive) | 1.44% (inactive)
COc1ccc(C(O)Cn2c(=N)n(CCCN(C)C)c3ccccc32)cc1 (stereo not drawn) | 569 | -12.9% (inactive) | -27.4% (inactive) | 85.7% | -30.3% (inactive) | 112% | -0.587 (inactive) | 2.2e-05 (inactive) | 0.00727 (inactive) | -10.7% (inactive) | -0.929% (inactive)
CC(Oc1ccccc1)C(=O)Nc1ccc(S(=O)(=O)NCC2CCCO2)cc1 (stereo not drawn) | 377 | 5% (inactive) | 17.7% (inactive) | 81.9% | -84.8% (inactive) | 99.2% | -0.411 (inactive) | 1.4e-05 (inactive) | 0.00888 (inactive) | 20.7% (inactive) | 98.9% (active)
CCN1CCN(C(=O)c2cn(CC)c3ccc(S(=O)(=O)N(C)C)cc3c2=O)CC1 | 639 | 1.3% (inactive) | 12.4% (inactive) | 100% | -30% (inactive) | 107% | -0.59 (inactive) | -3.2e-05 (inactive) | 0.00681 (inactive) | 7.55% (inactive) | 20.6% (inactive)
O=P(O)(O)C(O)C(F)(F)C(F)(F)C(F)(F)C(F)F (stereo not drawn) | 436 | 8.1% (inactive) | -7% (inactive) | 108% | 12.7% (inactive) | 127% | -0.31 (inactive) | -2e-06 (inactive) | 0.0027 (inactive) | 19.8% (inactive) | 17.5% (inactive)
CN(CC(=O)Nc1ccc(F)c(Cl)c1)S(=O)(=O)c1cccc2nsnc12 | 615 | -19.8% (inactive) | 5.8% (inactive) | 64.7% | -18.3% (inactive) | 108% | -0.34 (inactive) | -3.5e-05 (inactive) | 0.00478 (inactive) | -14.7% (inactive) | 98.7% (active)
Cc1ccccc1OCc1nnc(SCC(=O)NCc2ccccc2)n1C | 409 | 3.9% (inactive) | -6.5% (inactive) | 106% | -22.7% (inactive) | 120% | -0.521 (inactive) | 5.8e-06 (inactive) | 0.00575 (inactive) | 12% (inactive) | 23.6% (inactive)
O=C(O)C1CC=CCC1C(=O)Nc1cccc(F)c1 (stereo not drawn) | 446 | 5.9% (inactive) | -9.5% (inactive) | 112% | 0.8% (inactive) | 116% | -0.432 (inactive) | -2.5e-05 (inactive) | 0.00329 (inactive) | 10.2% (inactive) | 31.8% (inactive)
CCOc1ccccc1-n1c(SCC(=O)NCc2ccco2)nnc1-c1ccncc1 | 376 | 8.9% (inactive) | 6% (inactive) | 93% | 6% (inactive) | 85.8% | -0.405 (inactive) | 3.6e-05 (inactive) | 0.00499 (inactive) | 7.96% (inactive) | 21.5% (inactive)
COc1ccc(CCN2C(=O)CC(N3CCOCC3)C2=O)cc1 (stereo not drawn) | 665 | -1.8% (inactive) | -7.6% (inactive) | 100% | -57% (inactive) | 102% | -0.496 (inactive) | -6.6e-05 (inactive) | 0.00402 (inactive) | 4.57% (inactive) | -0.756% (inactive)
COc1ccc(N2CCN(CCNS(=O)(=O)c3cccc4nsnc34)CC2)cc1 | 353 | -3% (inactive) | 8.4% (inactive) | 106% | -119% (inactive) | 104% | -0.443 (inactive) | 1.8e-05 (inactive) | 0.00512 (inactive) | 11.2% (inactive) | 18% (inactive)
COc1ccc(/C=N/n2cnnc2SCc2ccc(OC)cc2)cc1 | 378 | 3.1% (inactive) | 1.4% (inactive) | 96.9% | -27.7% (inactive) | 108% | -0.348 (inactive) | -4.9e-05 (inactive) | 0.00577 (inactive) | 6.24% (inactive) | 0.256% (inactive)
O=C1NC(c2ccccc2)(C(F)(F)F)SC2=CCCCCN12 (stereo not drawn) | 415 | 12.1% (inactive) | 2% (inactive) | 98.6% | -14% (inactive) | 111% | -0.545 (inactive) | 5e-05 (inactive) | 0.00583 (inactive) | -3.83% (inactive) | 7.38% (inactive)
Cc1cc(C)n2c(SCC(=O)Nc3cc(C)on3)nnc2n1 | 335 | -14.1% (inactive) | 2.1% (inactive) | 71.2% | 3.6% (inactive) | 100% | -0.555 (inactive) | -2.2e-05 (inactive) | 0.00561 (inactive) | 11% (inactive) | 22.4% (inactive)
CC(=O)n1nc(-c2ccco2)nc1SCc1ccccc1 | 573 | 2.8% (inactive) | 25.1% (inactive) | 100% | -122% (inactive) | 94.1% | -0.599 (inactive) | 1.3e-05 (inactive) | 0.00839 (inactive) | -22.5% (inactive) | -108% (inactive)
COCCNC(=O)C(C)N(c1ccc(Oc2ccccc2)cc1)S(C)(=O)=O (stereo not drawn) | 333 | 2.5% (inactive) | -15.1% (inactive) | 98.6% | -21.7% (inactive) | 111% | -0.445 (inactive) | -6.4e-05 (inactive) | 0.00568 (inactive) | 14.7% (inactive) | 23.7% (inactive)
Cc1ccc2c(c1)C(N1CCCC1=O)CC(c1ccco1)N2 (stereo not drawn) | 343 | 0% (inactive) | 14.5% (inactive) | 94.2% | -7.7% (inactive) | 106% | -0.407 (inactive) | 3.1e-05 (inactive) | 0.00529 (inactive) | -30.3% (inactive) | 98.9% (active)
O=C(CCC(=O)N(c1cccc(F)c1)C(C(=O)NC1CCCC1)c1ccncc1)Nc1cccnc1 (stereo not drawn) | 465 | 0.6% (inactive) | -8.2% (inactive) | 70.3% | -32.3% (inactive) | 108% | -0.5 (inactive) | -3.7e-05 (inactive) | 0.00449 (inactive) | 18.8% (inactive) | 20.4% (inactive)
